Values joined by “and” are separate entries in the source; they are usually repeats but may differ in a detail not shown here. Equal entries are not always repeated. Out of some 6,400 compounds screened, about 610 (9.5%) were called active. No stated cut-off is given here; in the data, active means activity change below about -70%; inconclusive means no clear call, values can overlap the other calls; inactive means above that. The full list was thinned out, with actives kept by preference. More than one record can exist for a structure, and the calls need not agree.
assay: T. gondii ME49Luc in HeLa cells, luciferase assay, 72 h, no IFN-y (AID 1259421); details: stronger effect = lower value, concentration not given here

Compound | activity change, negative = inhibition
COc1cc(C(=O)NC2CCCNC2)cc(OC)c1OC (stereo not given) | 25.6% (inactive)
Cc1cc(O)cc2c1O[C@](C)(CCC[C@H](C)CCC[C@H](C)CCCC(C)C)CC2 | -4.66% (inactive)
COc1ccc2c(c1)CCC1C2CC[C@@]2(C)C1CC[C@@H]2O (stereo not given in full) | -9.49% (inactive)
O=C1c2ccccc2CCC1CNCCc1ccc(O)cc1 (stereo not given) | 9.23% (inactive)
C=C1/C(=C\C=C2/CCC[C@]3(C)[C@@H]([C@H](C)CC[C@@H](O)C(C)C)CC[C@@H]23)C[C@@H](O)C[C@@H]1O | 3.62% (inactive)
CO[C@@]12[C@H](COC(N)=O)C3=C(C(=O)C(C)=C(N)C3=O)N1C[C@@H]1N[C@@H]12 | -10.9% (inactive)
NC(=O)c1ccc[n+]([C@@H]2O[C@H](COP(=O)(O)OP(=O)(O)OC[C@H]3O[C@@H](n4cnc5c(N)ncnc54)[C@H](O)[C@@H]3O)[C@@H](O)[C@H]2O)c1 | -1.89% (inactive)
CC(=O)OCC(=O)[C@@]1(O)CCC2C3C[C@H](C)C4=CC(=O)C=CC4(C)C3[C@@H](O)CC21C (stereo not given in full) | -6.72% (inactive)
NS(=O)(=O)c1cc2c(cc1Cl)NC(C1CC3C=CC1C3)NS2(=O)=O (stereo not given) | -95.9% (active)
NC(N)=Nc1nc(CSCC/C(N)=N\S(N)(=O)=O)cs1 | 15.8% (inactive) and 7.35% (inactive)
C[C@@]1(c2nc3c(C(N)=O)cccc3[nH]2)CCCN1 | 0.526% (inactive)
O=C(O)c1cc2cc(Cl)ccc2[nH]1 | 10.5% (inactive)
CN1CCN(c2nc(C3=C(c4c[nH]c5ccccc45)C(=O)NC3=O)c3ccccc3n2)CC1 | -9.55% (inactive)
COc1cc(Nc2c(C#N)cnc3cc(OCCCN4CCN(C)CC4)c(OC)cc23)c(Cl)cc1Cl | -79.2% (active) and -77.5% (active)
NC(=O)c1ccc(-c2nc(-c3ccc4c(c3)OCCO4)c(-c3ccccn3)[nH]2)cc1 | 25.7% (inactive) and -23.2% (inactive)
CCCCC(=O)O[C@]1(C(=O)CO)CCC2C3CCC4=CC(=O)CC[C@]4(C)C3[C@@H](O)C[C@@]21C (stereo not given in full) | 0.149% (inactive) and 0.816% (inactive)
CC(NC(=O)CCc1nc2ccccc2c(=O)[nH]1)c1ccccc1 (stereo not given) | 4.68% (inactive)
COc1ccc2cc(-c3cc(-c4cc(Cl)cc(Cl)c4)nn3[C@@H](C)c3ccc(C(=O)NCCC(=O)O)cc3)ccc2c1 | -64.1% (inactive)
CCOC(=O)C(CCc1ccccc1)NC1CCc2ccccc2N(CC(=O)O)C1=O (stereo not given) | 3.98% (inactive)
COc1cc(OC)c2ccc(=O)oc2c1 | 1.05% (inactive)
Cl/C(=C/n1cncn1)c1ccc(Cl)cc1Cl | -5.43% (inactive)
Cc1[nH]c(=O)c(C#N)cc1-c1ccncc1 | 46.4% (inactive) and 9.05% (inactive)
NC(=O)/N=N/C(N)=O | 7.42% (inactive)
CNc1cc(OC)c(C(=O)N[C@@H]2CCN(Cc3ccccc3)[C@@H]2C)cc1Cl (racemic) | 26% (inactive)
CC(=O)NC1[C@@H](O)OC(CO)[C@@H](O)[C@H]1O (stereo not given in full) | 16% (inactive)

Compound | activity change, negative = inhibition
CN(C)C(=O)NC1CCC(CCN2CCN(c3cccc(Cl)c3Cl)CC2)CC1 (stereo not given) | 3.31% (inactive)
Cc1nc(Cn2cnc3c2c(=O)n(C)c(=O)n3C)no1 | 8.05% (inactive)
O=[Si]=O | 10.7% (inactive)
CC(C)CCCC(C)[C@H]1CCC2C3C(=O)C=C4C[C@@H](O)CC[C@]4(C)C3CC[C@@]21C (stereo not given in full) | -7.52% (inactive)
CC(=O)[C@@]1(O)CCC2C3CCC4=CC(=O)CC[C@]4(C)C3CC[C@@]21C (stereo not given in full) | 6.92% (inactive) and 3.13% (inactive)
C[C@H]1[C@H](C)CC[C@]2(C(=O)O)CC[C@]3(C)C(=CCC4[C@@]5(C)C[C@@H](O)[C@H](O)[C@@](C)(CO)C5[C@H](O)C[C@]43C)[C@H]12 (stereo not given in full) | -87.6% (active)
CC(C)N1CCN(c2ccc(C(=O)c3c(-c4ccc(O)cc4)sc4cc(O)ccc34)cc2)CC1 | -3.21% (inactive) and -13.9% (inactive)
CC[C@@H](C(=O)C(C)[C@@H](O)[C@H](C)CCc1ccc(C)c(O)c1C(=O)O)C1OC(CC)(C2CC[C@](O)(CC)[C@H](C)O2)C[C@@H]1C (stereo not given in full) | -85.8% (active)
C=CCN1CCc2nc(N)sc2CC1 | 0.82% (inactive)
COc1ccc(-c2nc3ccc(C4=NNC(=O)CC4C)cc3[nH]2)cc1 (stereo not given) | 21.8% (inactive)
CCN(CC)CCn1c(=O)c(Cc2ccc(OC)cc2)nc2ccccc21 | -5.78% (inactive)
CCCCCCCCN1C(=O)C(C(C)=O)=C(C)C1(C)O (stereo not given) | 12.4% (inactive)
O=C(O[C@@H]1Cc2c(O)cc(O)cc2O[C@@H]1c1ccc(O)c(O)c1)c1cc(O)c(O)c(O)c1 | -0.0246% (inactive)
O=C(O)c1ccc(Nc2ncc3c(n2)-c2ccc(Cl)cc2C(c2c(F)cccc2F)=NC3)cc1 | -36.4% (inactive)
CN(C)CCOc1ccc(/C(=C(/CCCl)c2ccccc2)c2ccccc2)cc1 | -77.6% (active) and -84.8% (active)
CCN1CCCC(OC(=O)C(c2ccccc2)c2ccccc2)C1 (stereo not given) | 9.52% (inactive) and 11.2% (inactive)
CCN(Cc1ccccc1)C(=O)Cn1c(=O)n(C)c2cnc(-c3ccccc3)nc21 | 9.96% (inactive)
CC(C)=CCC[C@](C)(O)[C@H]1CC[C@]2(C)[C@@H]1[C@H](O)C[C@@H]1[C@@]3(C)CC[C@H](O)C(C)(C)[C@@H]3CC[C@]12C | 27.9% (inactive)
Cc1cnc(CNC(=O)c2c(=O)c3ccc(N4CCCN(C)CC4)nc3n3c2sc2ccccc23)cn1 | -82.2% (active)
CCCCC(=O)N(Cc1ccc(-c2ccccc2-c2nn[nH]n2)cc1)[C@H](C(=O)O)C(C)C | -0.624% (inactive) and 4.63% (inactive)
COc1cc(N2CCC(N(C)C)CC2)ccc1Nc1ncc(Cl)c(Nc2ccccc2P(C)(C)=O)n1 | -60.2% (inactive)
O=C1Cc2c([nH]c3ccc(Br)cc23)-c2ncccc2N1 | 206% (inactive)
C/C=C1\NC(=O)[C@H]2CSSCCC=C[C@H](CC(=O)N[C@H](C(C)C)C(=O)N2)OC(=O)[C@H](C(C)C)NC1=O | -80.8% (active)
COc1nc(N)nc2c1ncn2[C@@H]1O[C@H](CO)[C@@H](O)[C@@H]1O | -2.56% (inactive) and 14.5% (inactive)
C#C[C@]1(O)CC[C@H]2[C@@H]3CCC4=CCCC[C@@H]4[C@H]3C(=C)C[C@@]21CC | 35.3% (inactive)

Compound | activity change, negative = inhibition
O=C(O)CC(=O)C(=O)O | 21.8% (inactive)
CC(=O)c1c(O)c(C)c(O)c2c1OC1=CC(=O)C(C(C)=O)C(=O)C12C (stereo not given) | -3.87% (inactive)
CC(C)n1cnc2c(NCc3ccccc3O)nc(NCCCO)nc21 | 1.44% (inactive)
CC(C)[C@H](CO)Nc1nc(Nc2ccc(C(=O)O)c(Cl)c2)c2ncn(C(C)C)c2n1 | 13% (inactive) and 1.51% (inactive)
CC(=O)OCC(=O)[C@H]1CC[C@H]2[C@@H]3CCC4=CC(=O)CC[C@]4(C)[C@H]3CC[C@]12C | -73.9% (active) and -75.9% (active)
CN1CCN(C2=Nc3cc(F)ccc3Cc3ccccc32)CC1 | -3.95% (inactive)
CC(=O)S[C@@H]1CC2=CC(=O)CC[C@]2(C)[C@H]2CC[C@@]3(C)[C@@H](CC[C@@]34CCC(=O)O4)[C@H]12 | -13.5% (inactive) and -2.91% (inactive)
CN(C)CC/C=C1\c2ccccc2Sc2ccc(Cl)cc21 | -58.2% (inactive)
C[C@@H](Oc1cc(-c2cnn(C3CCNCC3)c2)cnc1N)c1c(Cl)ccc(F)c1Cl | -43.1% (inactive) and -79.1% (active)
O=C(CNC(=O)c1ccc(Cl)cc1)NO | 36.3% (inactive)
CC(=O)OCC(=O)[C@@]1(O)CCC2C3CCC4=CC(=O)CC[C@]4(C)[C@@]3(F)[C@@H](O)C[C@@]21C (stereo not given in full) | -4.8% (inactive)
COC(=O)[C@H]1[C@H]2C[C@@H]3c4[nH]c5ccccc5c4CCN3C[C@H]2C[C@@H](OC(=O)c2cc(OC)c(OC)c(OC)c2)[C@@H]1OC | -2.54% (inactive)
COc1nccc(-c2c(-c3ccc(F)cc3)ncn2C2CCC(O)CC2)n1 (stereo not given) | -77.2% (active)
COc1cc2ncnc(Nc3ccc(F)c(Cl)c3)c2cc1OCCCN1CCOCC1 | 15.9% (inactive)
O=C(O)CCc1c[nH]c2ccccc12 | 16.9% (inactive)
O=C(NO)c1cnc(N2CCN(S(=O)(=O)c3ccc4ccccc4c3)CC2)nc1 | -82.9% (active)
O=C(NNc1nc2cc(F)ccc2n2cccc12)c1cnccn1 | -77.3% (active)
NCCCCCc1cnc[nH]1 | 11% (inactive)
COc1ccc(-c2cc(=O)c3c(O)cc(O)cc3o2)cc1 | 127% (inactive)
C[C@H](O[C@H]1OCCN(Cc2n[nH]c(=O)[nH]2)[C@H]1c1ccc(F)cc1)c1cc(C(F)(F)F)cc(C(F)(F)F)c1 | 3.24% (inactive)
C[C@H]1[C@@H](O)O[C@@H]2O[C@@]3(C)CC[C@H]4[C@H](C)CC[C@@H]1[C@@]24OO3 | -93.7% (active)
COCCn1c2c([n+](Cc3cnccn3)c1C)C(=O)c1ccccc1C2=O | -83.1% (active) and -81.3% (active)
Cc1c(OCC(F)(F)F)ccnc1C[S@@](=O)c1nc2ccccc2[nH]1 | 83.6% (inactive)
C#CCC(Cc1cnc2nc(N)nc(N)c2n1)c1ccc(C(=O)N[C@@H](CCC(=O)O)C(=O)O)cc1 (stereo not given in full) | -66.9% (inactive)
C=CCN1CCCC1CNC(=O)c1cc2[nH]nnc2cc1OC (stereo not given) | 3.75% (inactive)

From PubChem BioAssay AID1259421 (Broad Institute, 2018)
